# Unmarked numbers belong to inactive results. Inconclusive results are not listed. Where a call stands in place of a potency, no number is given. Activity calls are given as the source filed them. Unless noted, the call rests on the fitted dose curve; in most records, active means well fitted curve in the direction sought with a large enough effect in the repeat runs; inconclusive means weak or mixed curves; inactive means no such curve, though single readings can be large; an effect the other way counts as inactive or inconclusive.
# Key:
# [1] = biological target: Thyrotropin receptor (Homo sapiens) (UniProt P16473); assay: qHTS assay to identify small molecule agonists of the thyroid stimulating hormone receptor (TSHR) signaling pathway (AID 1224843; calls by dose curve; further: nearly all actives have a fitted effect of over 45% in size)
# Chain of Thyrotropin receptor (Homo sapiens) (P16473 whole entry, looked up): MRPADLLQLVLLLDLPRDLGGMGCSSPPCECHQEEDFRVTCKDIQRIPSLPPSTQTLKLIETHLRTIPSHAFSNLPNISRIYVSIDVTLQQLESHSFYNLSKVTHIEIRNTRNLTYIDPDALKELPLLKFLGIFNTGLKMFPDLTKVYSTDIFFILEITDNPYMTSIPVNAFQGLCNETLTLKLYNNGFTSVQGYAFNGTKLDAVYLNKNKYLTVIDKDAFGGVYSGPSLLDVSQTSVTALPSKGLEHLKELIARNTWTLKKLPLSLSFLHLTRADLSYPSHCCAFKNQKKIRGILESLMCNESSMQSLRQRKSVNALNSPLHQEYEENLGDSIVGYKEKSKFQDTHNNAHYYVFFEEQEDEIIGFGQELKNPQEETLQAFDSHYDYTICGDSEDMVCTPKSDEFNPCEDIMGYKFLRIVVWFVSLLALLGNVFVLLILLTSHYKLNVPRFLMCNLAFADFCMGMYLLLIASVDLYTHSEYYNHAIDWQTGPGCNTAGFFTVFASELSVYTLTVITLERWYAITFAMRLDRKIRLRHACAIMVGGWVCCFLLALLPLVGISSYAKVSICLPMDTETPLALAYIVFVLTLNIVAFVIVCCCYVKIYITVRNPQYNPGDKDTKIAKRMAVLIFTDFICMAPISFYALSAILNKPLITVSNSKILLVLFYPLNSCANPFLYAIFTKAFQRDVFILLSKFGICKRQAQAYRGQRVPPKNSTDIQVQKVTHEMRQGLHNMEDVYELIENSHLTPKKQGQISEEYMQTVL
# How it was run: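 HEK293/TSHR, 800 cells/well; cpd 30 min RT; add cAMP-d2 + anti-cAMP-cryptate, 1 h RT; fluorescence read on plate reader. 15-pt titration, n=3.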
# [2] = qHTS assay to identify small molecule agonists of the hypoxia (HIF-1) signaling pathway - cell viability counter screen (AID 1224844; calls by dose curve; further: nearly all actives have a fitted effect of over 50% in size; further: potency means the concentration at half of the fitted maximal effect)
# How it was run: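 Cytotoxicity measured by CellTiter-Glo ATP luminescence in the wells also read for beta-lactamase signal. Cells were HRE-bla ME-180 (2,000/well, 0.5% dialyzed FBS), exposed to compounds for 17 h at 37C.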
# [3] = qHTS assay to identify small molecule agonists of H2AX (AID 1224845; active means well fitted activation curve with a large enough effect in the signal ratio in the repeat runs, not every such curve was filed as active; the % refers to the signal ratio)
# How it was run: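 Wild-type CHO-K1 cells, plated overnight, exposed 3hr at 37C to 15 concentrations (0.76% DMSO final). Lysed, then HTRF anti-pH2AX (S139) cryptate and anti-H2AX-d2 antibodies, 24 hr room temperature; 665/620 nm emission read.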
# [4] = qHTS assay to identify small molecule agonists of the hypoxia (HIF-1) signaling pathway (AID 1224846; active means well fitted activation curve with a large enough effect in the signal ratio in the repeat runs, not every such curve was filed as active; the % refers to the signal ratio)
# How it was run: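 Compounds added to ME-180 cells carrying hypoxia-response-element beta-lactamase reporter (0.5% dialyzed FBS, 5 h preplating), 17 h at 37C; agonist activity detected by CCF4-AM B/G FRET read-out.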
# [5] = qHTS assay to identify small molecule agonists of H2AX - cell viability counter screen (AID 1224847; calls by dose curve; further: top concentration of the series differs between compounds; nearly all actives have a fitted effect of over 30% in size)
# How it was run: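 After overnight plating of 1000 CHO-K1 cells per well, a 15-concentration compound series was applied for 3 hr at 37C. Luminescence from CellTiter-Glo, read following 30 min at room temperature, reflected cell viability.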
# [6] = qHTS RealTime-Glo MT Cell Viability Assay in HepG2 cells - 24 hour (AID 1224867); further: nearly all actives have a fitted effect of over 50% in size
# How it was run: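 Tox21 10K library screened in qHTS format on HepG2 cells carrying RealTime-Glo reagents. Compounds were added after a 5 h preincubation, and the luminescent signal from continuous culture was measured repeatedly during 40 h treatment.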
# [7] = qHTS RealTime-Glo MT Cell Viability Assay in HEK293 cells - 32 hour (AID 1224868); further: nearly all actives have a fitted effect of over 50% in size; further: potency means the concentration at half of the fitted maximal effect
# How it was run: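 Luminescence generated by NanoLuc from substrate produced by living HEK293 cells served as the viability signal. Each value reflects the reading at its stated time point during continuous 40 h compound exposure at 37 C.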
# [8] = A CellTox Green Cytotoxicity Assay to monitor cytotoxicity in HEK293 cells - 0 hour (AID 1224869); further: nearly all actives have a fitted effect of over 50% in size; further: potency means the concentration at half of the fitted maximal effect
# How it was run: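 Fluorescence from a DNA-binding dye excluded by viable cells was measured repeatedly in the same HEK293 wells (600 cells/well) during continuous compound exposure at 37 C. Each assay gives one read point: 0, 8, 16, 24, 32 or 40 h.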
# [9] = qHTS assay to identify small molecule antagonists of the estrogen related receptor (ERR) signaling pathway from Tox21 library (AID 1224848); further: nearly all actives have a fitted effect of over 50% in size; further: potency means the concentration at half of the fitted maximal effect
# How it was run: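 Compounds dissolved in DMSO are pin-transferred onto ERR reporter cells (2,000 per well) that have settled for 6 h at 37 C. Plates then incubate 18 h at 37 C before ONE-Glo luciferase reagent and a luminescence read 30 min later.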
# [10] = qHTS assay to identify small molecule agonists of the estrogen related receptor (ERR) signaling pathway from Tox21 library (AID 1224849; calls by dose curve; further: nearly all actives have a fitted effect of over 15% in size); conditions: ERR reporter cell line, ONE-Glo luciferase, 18 h; at 92.4 µM (top of the series) unless noted
# How it was run: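 Luminescent agonist read-out (One-Glo, 30-minute room-temperature incubation) following 18-hour compound treatment at 37 C of the ERR cell line, which had been plated 6 hours before dosing.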
SMILES,Potency [1],Potency [2],Potency [3],outcome [4],Potency [5],outcome [6],Potency [7],Potency [8],Potency [9],"activity change, positive = activation [10]"
O=C(O)COCC(=O)O,inactive,inactive,inactive,inactive,inactive,inactive,inactive,inactive,,
CCCCOC(=O)CC#N,inactive,inactive,inactive,inactive,inactive,inactive,inactive,inactive,,
Cc1cc(SC2=C(O)C[C@@](CCc3ccc(N)cc3)(C(C)C)OC2=O)c(C(C)(C)C)cc1CO,inactive,inactive,inactive,inactive,inactive,inactive,inactive,inactive,inactive,
O=C(O)CNc1ccccc1,inactive,inactive,inactive,inactive,inactive,inactive,inactive,inactive,inactive,
CC(C)Oc1ccccc1O,inactive,inactive,inactive,inactive,inactive,inactive,inactive,inactive,inactive,
COc1ccc(/C(C)=C/C(=O)O)c(OC)c1,inactive,inactive,inactive,inactive,inactive,inactive,inactive,inactive,inactive,
NC(=O)c1ccccc1C(N)=O,inactive,49.2 µM (active),inactive,inactive,inactive,inactive,31 µM (active),49.2 µM (active),48.8 µM (active),-52.8%
FC1(F)C(F)(F)C(F)(F)C2(F)C(F)(C1(F)F)C(F)(F)C(F)(F)C1(F)C(F)(F)C(F)(F)C(F)(F)C(F)(F)C12F (stereo unspecified),inactive,inactive,inactive,inactive,inactive,inactive,inactive,inactive,,
CCCCCCCCCCCCSC#N,inactive,inactive,inactive,inactive,inactive,inactive,inactive,inactive,inactive,0.292%
CC(=O)Nc1ccccc1O,inactive,inactive,inactive,inactive,inactive,inactive,inactive,inactive,inactive,
CCCCCCCCCCCCSCCOCCO,inactive,inactive,inactive,inactive,inactive,inactive,inactive,inactive,inactive,-7.91% [at 42.5 µM]
N#C[C@@H]1CC(F)(F)CN1C(=O)CNC1CC2CCC(C1)N2c1ncccn1 (stereo partly specified),inactive,inactive,inactive,inactive,inactive,inactive,inactive,inactive,inactive,-3.52%
CC(C)NC(=O)c1ccccc1N,inactive,inactive,inactive,inactive,inactive,inactive,inactive,inactive,,
Cc1ccc(NC=O)c(C)c1,inactive,inactive,inactive,inactive,inactive,inactive,inactive,inactive,,
CC(C)=CCC/C(C)=C/C=N/O,inactive,inactive,inactive,inactive,inactive,inactive,inactive,inactive,,
C[Si](C)(C)O[Si](C)(C)O[Si](C)(C)C,inactive,inactive,inactive,inactive,inactive,inactive,inactive,inactive,,
Cc1ccc2c(Cl)cc(Cl)c(O)c2n1,inactive,inactive,inactive,inactive,inactive,inactive,inactive,inactive,,
CC(C(=O)O)c1ccc2c(c1)Cc1cccnc1O2 (stereo unspecified),inactive,inactive,inactive,inactive,inactive,inactive,inactive,inactive,,
C=CC(=O)NC(C)(C)C,inactive,inactive,inactive,inactive,inactive,inactive,inactive,inactive,,
C=C[Si]1(C)O[Si](C)(C=C)O[Si](C)(C=C)O[Si](C)(C=C)O1 (stereo unspecified),inactive,inactive,inactive,inactive,inactive,inactive,inactive,inactive,,
Clc1nc2ccccc2nc1Cl,inactive,inactive,inactive,inactive,inactive,inactive,,inactive,,
CC(C)(C)NCC(O)COc1ccc(NC(=O)NC2CCCCC2)cc1 (stereo unspecified),inactive,inactive,inactive,inactive,inactive,,,inactive,,
CC1(C)CC(=O)CC(C)(C)N1,inactive,inactive,inactive,inactive,inactive,inactive,inactive,inactive,,
O=C(Cl)c1cc(Cl)cc(Cl)c1,inactive,inactive,inactive,inactive,inactive,inactive,inactive,inactive,,
CC1(C)C(=O)NC(=O)N1CO,inactive,inactive,inactive,inactive,inactive,inactive,inactive,inactive,,
COC(=O)c1cc(Cl)ccc1[N+](=O)[O-],inactive,inactive,inactive,inactive,inactive,inactive,inactive,inactive,,
CCC(C)CCCC(C)(C)O (stereo unspecified),inactive,inactive,inactive,inactive,inactive,inactive,inactive,inactive,,

# From PubChem BioAssay (Tox21)
